# Bioassay records as filed in PubChem.
# G9a block: inhibitors of human histone lysine methyltransferase G9a; Q96KQ7; Potency, µM (series often up to 102 µM), inactives show at the highest dose activity, negative = inhibition, actives largely listed as inhibitors; hit rate 8.8% among 350,000; G9a H3K9 monomethylation, AlphaScreen, 2 h; further: on the % scale 0 is the no-effect control and ±100 the full control effect; nearly all actives have a fitted effect of over 75% in size
# Target sequence (Q96KQ7 913-1193 limits assumed): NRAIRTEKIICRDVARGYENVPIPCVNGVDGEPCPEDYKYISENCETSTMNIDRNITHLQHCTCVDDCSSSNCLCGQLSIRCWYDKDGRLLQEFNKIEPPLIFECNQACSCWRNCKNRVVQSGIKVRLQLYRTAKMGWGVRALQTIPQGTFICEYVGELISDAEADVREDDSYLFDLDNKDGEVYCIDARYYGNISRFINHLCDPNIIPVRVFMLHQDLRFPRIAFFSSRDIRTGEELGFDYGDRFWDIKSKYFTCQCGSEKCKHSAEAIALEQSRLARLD
#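 Chemiluminescent proximity detection of H3K9 monomethylation, read after 10 min bead incubation in the dark. Reaction: 20 nM G9a, 500 nM biotin-H3K9 peptide, 20 uM SAM cofactor, 2 h, room temperature, following 15 min enzyme-compound preincubation.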
# BAZ2B block: BAZ2B (human) inhibition; hit rate 4.4% among 360,000; Potency, µM (highest dose often 114 µM), without a hit: top-dose activity change, negative = inhibition, hits mostly inhibitors; Q9UIF8; AlphaScreen BAZ2B-H3K14Ac peptide displacement; further: on the % scale 0 is the no-effect control and ±100 the full control effect; nearly all actives have a fitted effect of over 60% in size
#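 AlphaScreen luminescence quantifies BAZ2B engagement of H3K14Ac peptide; the protein and biotinylated peptide are both at 50 nM final, buffer PBS pH 7.4 with 0.01% Tween-20, all steps at room temperature.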
# VDR inh: blocks the human vitamin D receptor; hit rate 0.93% among 400,000; VDR-SRC2-3 peptide fluorescence polarization, 2 h; P11473; Potency, µM, for inactives: max response, negative = inhibition, actives largely listed as inhibitors; AID 504847; further: on the % scale 0 is the no-effect control and ±100 the full control effect
#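 VDR–SRC2-3 interaction, FP format. Cmpds 23 nl via pintool, brief spin, 2 h ambient incubation.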
# JMJD2A Tudor: JMJD2A Tudor domain (human) inhibition; O75164; AlphaScreen JMJD2A-Tudor / H3K4me3 peptide binding; Potency, µM (series often up to 114 µM), for inactives: top-dose activity change, negative = inhibition, hits mostly inhibitors; hit rate 4.4% among 390,000; further: on the % scale 0 is the no-effect control and ±100 the full control effect; nearly all actives have a fitted effect of over 50% in size
# PLK1 PBD inh: inhibitors of human PLK1 polo-box domain binding | P53350 | Plk1 PBD binding of FITC phosphopeptide, fluorescence polarization | Potency, µM, without a hit: max response, negative = inhibition, actives largely listed as inhibitors | hit rate 2.8% among 360,000 | AID 720504; further: series mostly up to about 57 µM; on the % scale 0 is the no-effect control and ±100 the full control effect; nearly all actives have a fitted effect of over 65% in size
# HP1b chromo inh: HP1-beta chromodomain-methylated histone interaction inhibition; P83916; AlphaScreen HP1-beta / biotin-H3K9me3 peptide binding; Potency, µM (highest dose often 114 µM), without a hit: top-dose activity change, negative = inhibition, usual class: inhibitors; hit rate 0.56% among 390,000; AID 540317; further: nearly all actives have a fitted effect of over 70% in size
# Target sequence (P83916 whole entry, looked up): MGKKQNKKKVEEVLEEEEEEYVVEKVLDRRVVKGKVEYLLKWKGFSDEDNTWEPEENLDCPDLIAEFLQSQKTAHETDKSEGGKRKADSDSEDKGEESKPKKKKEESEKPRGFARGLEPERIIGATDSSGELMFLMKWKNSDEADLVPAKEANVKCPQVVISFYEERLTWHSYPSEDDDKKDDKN
#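 AlphaScreen: HP1-beta (50 nM) preformed 30 min with biotin-H3(1-18)K9me3 peptide (50 nM) in PBS pH 7.4, 0.01% Tween-20. Compound added for 30 min at RT, then streptavidin donor/nickel chelate acceptor beads (10 ug/mL) for 30 min.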
# Starred values were filed as active, the others as inactive; ? = inconclusive; nt = no result shown; [ ] = another dose, or the depositor's remark. Shown are actives, neighbours in structure and some others; about 11% of the full set was active somewhere. The call rests on the fitted dose curve; in most records, active means well fitted curve in the direction sought with a large enough effect; inconclusive means small, poorly fitted or top-dose-only effect, or another doubt; inactive means no such curve, though single readings can be large; an effect the other way counts as inactive or inconclusive. Potency means the concentration at half of the fitted maximal effect.
SMILES,G9a block,BAZ2B block,VDR inh,JMJD2A Tudor,PLK1 PBD inh,HP1b chromo inh
COc1ccc(CN(C(=O)c2ccc(-c3ccccc3)[nH]2)C(C(=O)NC(C)(C)C)c2ccncc2)cc1 (stereo unspecified),?,?,-9%,40µM*,-7%,-10%
BrC(=C\c1ccccc1)/C=N/N1CCN(c2ccccn2)CC1,28µM*,79µM*,?,-28%,-11%,-4%
Cc1ccc(C)c(NC(=O)CSc2nc(=O)n(Cc3ccncc3)c3c2CCC3)c1,-2%[59 µM],-2%,15%,-2%,nt,35%
COc1cc2c(cc1OC)CN(CC(=O)Nc1ccc(F)cc1)C(C(=O)O)C2 (stereo unspecified),?,79µM*,-2%,-30%,-9%,33%
CCN(CC)Cc1c(C(=O)N/N=C/c2ccc(C)o2)nnn1-c1nonc1N,?,-1%,15%,-18%,-5%,2%
CC(NC(=O)c1cc(COc2c(F)cccc2F)on1)c1cnn(-c2ccccc2)c1 (stereo unspecified),11%[0.501 µM],-6%,4%,7%,4%,51%
COc1cc(/C=N/Nc2nc(C)cc(C)n2)ccc1OC(=O)c1ccco1,4%[59 µM],-23%,-28%,-1%,5%,31%
CC(C)c1cc(C(=O)OCC(=O)N2CCN(C(=O)c3ccco3)CC2)c(O)c(C(C)C)c1,?,-30%,-15%,-10%,-3%,27%
COc1ccccc1C(=O)NNC(=O)C(=O)N1CCCCC1,nt,?,0%,?,-4%,18%
Cc1cccc(S(=O)(=O)N[C@@H]2CC[C@@H](CCNS(=O)(=O)c3ccccc3F)O[C@@H]2CO)c1,nt,nt,nt,nt,-4%,nt
O=C(CC1N=C2c3ccccc3N=C(SCc3ccc(Cl)cc3)N2C1=O)NCCc1ccccc1 (stereo unspecified),7%[59 µM],0%,8%,79µM*,nt,31%
O=C(CSc1nnc(SCc2ccc(Cl)cc2)s1)N/N=C/c1c[nH]c2ccccc12,?,35µM*,-23%,89µM*,-13%,6%
O=C(CCSc1nc2ccccc2o1)N1CCOCC1,14µM*,-8%,?,-9%,-8%,40%
COc1cc(CC(=O)Nc2ccc(S(=O)(=O)N(C)C)cc2)cc(OC)c1OC,50µM*,26%,2%,-9%,-4%,38%
COc1cccc(C(=O)NC(=S)Nc2cccnc2)c1,?,-4%,-8%,?,-16%,-6%
C=CCn1c(Oc2ccccc2)nc2c1c(=O)n(C)c(=O)n2C,nt,?,2%,1%,3%,28%
Cc1c(NC(=O)/C=C/c2cn(-c3ccccc3)nc2-c2ccc(F)cc2)c(=O)n(-c2ccccc2)n1C,?,?,?,?,11µM*,-19%
COc1ccc(C2Nc3ccccc3C(=O)N2Cc2ccccc2)cc1COc1cccc(C(F)(F)F)c1 (stereo unspecified),nt,nt,nt,-12%,nt,nt
CCOCCCNC(=O)/C(C#N)=C/c1ccc(C(=O)OC)cc1,-44%,-9%,-25%,-14%,-15%,29%
CCOC(=O)C1=C(C)NC(=O)NC1c1ccc(-c2ccccc2F)o1 (stereo unspecified),-11%[59 µM],1%,-9%,-35%,10%,23%
CC1=NN(c2ccc(Cl)cc2)C(=O)/C1=C\c1cccn1-c1ccc(S(N)(=O)=O)cc1,10µM*,10µM*,-12%,22µM*,-16%,?
COC(=O)[C@]12CCCCC=C1N(Cc1ccccc1)C(=O)[C@H](CC(=O)N1CCN(C(=O)c3ccco3)CC1)C2,nt,nt,nt,nt,-6%,nt
CCOC(=O)C1(C)CCN1C(=O)c1cccc(C#N)c1 (stereo unspecified),nt,nt,nt,nt,5%,nt
CC(=O)c1ccc(NC(=O)c2noc3c2CCC3)cc1,40µM*,56µM*,-12%,-15%[11.4 µM],-23%,?
Cc1ccc(-n2c(SCC(=O)OC(C)C)nnc2-c2ccccn2)cc1,-8%[59 µM],50µM*,-6%,50µM*,-5%,18%
CN(C)CCN(C(=O)C1CCN(S(=O)(=O)c2cccs2)CC1)c1nc2ccc(F)cc2s1,28µM*,?,16%,?,3%,-17%
CC(=O)Nc1ccc(SCC(=O)NCC2(N3CCCCC3)CCCCC2)cc1,nt,nt,?,-9%,12µM*,33%
